Source: PubChem
KB-V1 cytotox = kills drug-selected multidrug resistant KB-V1 cells; KB-V1 MDR cells viability, CellTiter-Glo, 72 h; Potency, µM (series often up to 46.1 µM), actives largely listed as cytotoxic; actives 3.4% (n = 400,000); AID 1347076; also: % is scaled to controls: 0 for no effect and ±100 for the full control effect; nearly all actives have a fitted effect of over 60% in size
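KB-V1 MDR subline cells in DMEM (phenol-red free, 10% FBS) exposed to compounds in qHTS concentration series for 72 h at 37 degrees C. Viability read by CellTiter-Glo luminescence; concentration-effect curves fitted after normalization and correction.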
HT1080NT lethal = kills 2HG-producing HT-1080-NT fibrosarcoma cells; actives 1.6% (n = 360,000); Potency, µM (top dose mostly 46.1 µM), without a hit: top-dose activity, negative = less viability, hits mostly cytotoxic; HT-1080-NT fibrosarcoma viability, CellTiter-Glo ATP luminescence, 48 h;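 also: NT is the 2HG producing partner of a matched IDH1 knockdown line; 0% = DMSO-treated cells and -100% = media-only wells without cells; nearly all actives have a fitted effect of over 55% in size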
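Luminescent CellTiter-Glo readout after 48 hours of compound exposure at 37 degrees C defined viability of HT-1080-NT cells. Activity was normalized to DMSO wells and cell-free media wells; concentration-response curves were fitted and assigned curve classes.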
MCF10A rereplic = inducers of DNA re-replication in MCF 10A breast cells; actives 2.9% (n = 350,000); AID 624296; Potency, µM (doses to about 46.1 µM), without a hit: at the top dose activity, positive = re-replication, most hits filed as activators; MCF 10A DNA re-replication, Hoechst nuclear intensity, 48 h; also: % of control where 0% means no effect; nearly all actives have a fitted effect of over 50% in size
SW480 rereplic = DNA re-replication induction in SW480 cells. SW480 DNA re-replication, Hoechst DNA content imaging, 48 h. actives 1.8% (n = 340,000). Potency, µM (titrated, usually from 46.1 µM), without a hit: at the top dose re-replication activation, usual class: activators; also: % of control where 0% means no effect; nearly all actives have a fitted effect of over 55% in size
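250 cells/well; 23 nL cpd via pin tool; 48 hr, 37 C, 5% CO2; Hoechst 40 min; imager read of total nuclear intensity, ex 405/em 500-530 nm.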
KB-3-1 cytotox = kills parental KB-3-1 adenocarcinoma cells. KB-3-1 viability, CellTiter-Glo ATP luminescence, 72 h. Potency, µM (top dose mostly 46.1 µM), actives largely listed as cytotoxic. actives 1.4% (n = 400,000); also: % is scaled to controls: 0 for no effect and ±100 for the full control effect; nearly all actives have a fitted effect of over 60% in size
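Multi-concentration cytotoxicity screen in KB-3-1 cells grown in DMEM lacking phenol red with 10% FBS. After 72 h at 37 °C with compound, ATP-dependent luminescence was recorded.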
HT1080 IDH1KD tx = toxicity to HT-1080 IDH1 knockdown cells (counter line) | actives 2% (n = 360,000) | HT-1080 IDH1 knockdown viability, ATP luminescence, 48 h | AID 686971 | Potency, µM (series often up to 46.1 µM), without a hit: top-dose activity, negative = toxicity, hits mostly cytotoxic;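 also: 0% = DMSO wells and -100% = cell-free medium wells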
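In this qHTS, HT-1080 cells depleted of IDH1 are exposed for 48 h at 37 °C to compound titrations. Toxicity is scored from CellTiter-Glo luminescence, with DMSO as full viability and medium alone as none.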
An asterisk follows results filed as active; i = inactive; ? = inconclusive; · = no result shown; [ ] = another dose, or the depositor's remark. A selection: hits, their analogues and other compounds. The true share with any hit is near 7.9%. Calls follow the shape of the dose curve; as a rule, active = well fitted curve in the direction sought with a large enough effect; inconclusive = small, poorly fitted or top-dose-only effect, or another doubt; inactive = no such curve, though single readings can be large; an effect the other way counts as inactive or inconclusive. Potency is read from the fitted curve at half-maximal effect.

SMILES | KB-V1 cytotox | HT1080NT lethal | MCF10A rereplic | SW480 rereplic | KB-3-1 cytotox | HT1080 IDH1KD tx
Cc1ccccc1Cn1cc(S(=O)(=O)CC(=O)Nc2nccs2)c2ccccc21 | 16µM* | ? | -25% | 0% | ? | -22%
CCOc1ccc(N2C(=O)S/C(=C\c3ccc(O)c(OC)c3)C2=O)cc1 | i | -5% | 0% | ? | i | 1%
Cc1cc(C(=O)Nc2ccccc2C(=O)O)ccc1NC(=O)COc1cccc(C)c1C | i | 23% | -4% | -23% | i | -2%
Cc1ccc2c(c1)c1c(n2CC(O)Cn2nc(C)c(Br)c2C)CCCC1 (stereo unspecified) | 21µM* | ? | 23µM* | 9% | ? | ?
O=C(Nc1cccc(Cl)c1Cl)C1CC(=O)N(c2ccc(Br)cc2)C1 (stereo unspecified) | i | ? | 5.8µM* | 7% | i | ?
Oc1c(C(Nc2cccnc2)c2ccc(C(F)(F)F)cc2)ccc2cccnc12 (stereo unspecified) | i | · | · | · | i | ·
COCc1c(C(=O)NCCc2ccc(OC(F)F)cc2)oc2ccccc12 | i | -5% | 9% | 8% | i | -1%
CC1(C)N=C(N)N=C(N)N1c1cccc(CC(=O)Nc2ccccc2)c1 | i | 9.2µM* | · | · | i | 3.3µM*
C=CCn1c(SCc2nc3ccccc3c(=O)[nH]2)nc2sc3c(c2c1=O)CCCC3 | i | -11% | 15% | -5% | i | -5%
COc1ccc(N2CCN(Cc3nc4c(c(=O)n(C)c(=O)n4C)n3C(C)C)CC2)cc1 | i | · | · | · | 16µM* | ·
C=CCn1c(=N)c(C#N)cc2c(=O)n3ccccc3nc21 | i | 8% | ? | ? | i | 6%
CCCn1ncc(CN2CCCC(C(=O)c3cccc(OC(C)C)c3)C2)c1C (stereo unspecified) | ? | 12% | 5% | -3% | i | 3%
COc1ccc(C)cc1Nc1n[n+](-c2ccccc2)c(-c2c(OC)ccc3ccccc23)s1 | ? | ? | ? | 1%[9.22 µM] | 18µM* | ?
Cc1ccc(NC(=O)NC(=O)COC(=O)c2ccc(O)cc2O)c(C)c1 | i | 3% | · | · | i | 3%
COc1ccc(/C=C/C(=O)Nc2nc3n(n2)C(c2ccccc2)C=C(c2ccc(Cl)cc2)N3)cc1 (stereo unspecified) | i | · | · | · | i | ·
O=[N+]([O-])c1cc(S(=O)(=O)Oc2ccccc2)ccc1Cl | ? | 15µM* | ? | 3.3µM* | ? | 18µM*
CSc1nnc(C)c(/C=C/NOCc2cccc(F)c2)n1 | i | -5% | 20% | 2% | i | -7%
COc1ccccc1-n1cc(-c2ccc(Br)cc2)[nH]c1=S | i | -1% | 14% | ? | i | -28%
O=C1CC(/C=C/c2ccco2)=Nc2ccccc2N1 | i | 1% | 4% | 6% | i | 0%
CC1CCN(c2ccc(-c3cccc(NS(=O)(=O)c4ccc(F)cc4F)c3)nn2)CC1 | i | · | · | · | i | ·
O=C1CC(SC(=Nc2ccccc2)Nc2ccccc2)C(=O)N1c1ccc(Cl)cc1 (stereo unspecified) | i | -13% | 5% | -1% | i | -12%
Cc1oc2c(O)c(O)ccc2c(=O)c1-c1cnn(-c2ccccc2)c1 | 3.7µM* | ? | 20% | ? | i | ?
CCOC(=O)c1cnc2c(OC)cccc2c1N1CCN(c2ccccn2)CC1 | 8.2µM* | -14% | ? | -6% | i | -14%
CN1CCN(C(=O)CN(Cc2ccc(Cl)cc2)S(C)(=O)=O)CC1 | i | 6% | -1% | -3% | i | 8%[9.24 µM]
Cc1[nH]nc(N=CC2=C(O)CC(c3ccco3)CC2=O)c1-c1ccc(Cl)cc1 (stereo unspecified) | 16µM* | -1% | 18% | -1% | i | -13%
SMILES | KB-V1 cytotox | HT1080NT lethal | MCF10A rereplic | SW480 rereplic | KB-3-1 cytotox | HT1080 IDH1KD tx
COc1ccc([N+](=O)[O-])cc1Nc1c2ccccc2nc2ccccc12 | i | 5.2µM* | 2.9µM* | ? | ? | 5.2µM*
CCOC(=O)c1scc(-c2ccc(C)cc2)c1S(=O)(=O)Nc1cccc(CC)c1 | i | · | · | · | i | ·
CCSc1ccc([C@@H]2[C@H]3C(=O)N(C)C(=O)[C@H]3[C@]3(C(=O)OC)CCCCN23)cc1 | ? | -24% | ? | ? | i | ?
CCOc1cccc(CNc2ccc(O)cc2)c1OCc1ccc(Cl)cc1Cl | i | ? | ? | ? | i | 21µM*
CCS(=O)(=O)Nc1cc(-c2cn3ccc(C)cc3n2)ccc1C | i | · | · | · | i | ·
CCCC(=O)Nc1nn(CC)c2nc3ccc(C)cc3cc12 | i | 11% | ? | ? | i | 11%
FC(F)(F)c1cc(-c2ccc(Cl)cc2)nc(NCc2cccnc2)n1 | ? | -4% | 16µM* | ? | i | 5%
O=C(NCCc1ccc(Cl)cc1)c1cccn1-c1nnc(N2CCCCC2)s1 | i | · | · | · | i | ·
CCCCC1(Cc2ccc([N+](=O)[O-])cc2)C(=O)N(c2ccccc2)N(c2ccccc2)C1=O | 16µM* | -19% | ? | 14% | ? | ?
Fc1ccccc1CNc1ncnc2sccc12 | i | -4% | 7% | -19% | i | ?
Cc1cccc(N2CCN(CCCNc3ncnc4onc(-c5ccc(F)cc5)c34)CC2C)c1 (stereo unspecified) | i | · | · | · | i | ·
Oc1c(CNc2ccccc2)cc(COCc2ccccc2)c2cccnc12 | i | · | 8% | 0.46µM* | i | ·
O=C(Nc1ccc([N+](=O)[O-])cc1Cl)c1cc(Br)ccc1O | 1.8µM* | · | · | · | 2.3µM* | ·
